Compound activity as filed in PubChem.
Eya2 inh = qHTS Assay for Inhibitors of the Phosphatase Activity of Eya2. recombinant Eya2, OMFP fluorescence dephosphorylation (OMFP is methylfluorescein phosphate). Potency, µM (titrated, usually from 76.9 µM), inactives show at the top dose activity, negative = inhibition, usual class: inhibitors. actives 0.006% (n = 330,000); note: potency is the fitted concentration of half-maximal effect
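Eya2 (0.2 uM) preincubated 10 min at ambient with compound, then OMFP substrate added at 50 uM; 10 min reaction in 50 mM HEPES pH 7.5, 50 mM NaCl, 5 uM MgCl2, 0.05% BSA, 1 mM DTT. Fluorescence read at Ex 485/Em 525 nm.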
CtBP-E1A inh = qHTS Assay for Inhibitors of the CtBP/E1A Interaction | CtBP / adenovirus E1A interaction (AlphaScreen) | AlphaScreen GST-E1A/His-CtBP binding, 1536-well; hits give low values | activity change, % (concentration not given with the values) | actives 0.49% (n = 340,000) | AID 651724, 2012; in the data active = activity change below about -65%; inconclusive = mostly about -30% to -63%
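AlphaScreen with 125 nM GST-E1A and 125 nM His-CtBP (5X stocks) in Tris pH 8.0, 300 mM NaCl, BSA, Tween 20, TCEP. Compounds preincubated 2 h at 37 deg C, then glutathione donor/nickel acceptor beads added for 1 h at 37 deg C in dark.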
RGS4 inh = Inhibitors of Regulator of G Protein Signaling (RGS) 4: qHTS; Regulator of G-protein signaling 4 (Homo sapiens), P49798; Transcreener GDP fluorescence polarization, RGS4-accelerated GTP hydrolysis; Potency, µM (titrated, usually from 114 µM), without a hit: at the highest dose activity change, negative = inhibition, actives largely listed as inhibitors; actives 0.039% (n = 390,000); AID 504845, 2011; note: potency is the fitted concentration of half-maximal effect; nearly all actives have a fitted effect of over 75% in size
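MLSMR compounds (23 nl, pin-transferred) preincubated 10 min at room temperature with a 500nM (2x) first reagent, then RGS4 at 900nM (2x) plus Transcreener GDP mix added; fluorescence polarization (620/688 nm) read before and after 90 min at 30 °C.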
USP2a block = qHTS Assay for Inhibitors of Ubiquitin-specific Protease USP2a Using CHOP2 as the Reporter; Ubiquitin carboxyl-terminal hydrolase 2 (Homo sapiens), O75604; USP2 core, Ub-CHOP2 coupled fluorogenic reporter, 485/531; Potency, µM (series often up to 38.3 µM), inactives show at the highest dose activity change, negative = inhibition, most hits filed as inhibitors; actives 0.01% (n = 330,000);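 note: potency is the fitted concentration of half-maximal effect; plate controls were DMSO wells for no effect and full inhibition by NEM control for full effect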
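Cell-free coupled assay: 10nM USP2 core preincubated 30min RT with compound in Tris-HCl pH 8.0/CaCl2/CHAPS buffer, then 25nM Ub-CHOP2 and 25nM reporter substrate; fluorescence (Ex 485/Em 531) read after 60min RT, normalized to NEM inhibition, concentration-response curves fitted.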
PI4K2A block = qHTS for small molecular inhibitors of PI4K2A. purified PI4K2A, ADP-Glo luminescence, 1 h; hits give low values. activity change, negative = inhibition, % at 76.9 µM. actives 0.13% (n = 420,000); in the data active = activity change below about -50%; inconclusive = mostly about -30% to -49%;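 note: -100% = wells without enzyme as full effect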
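Compounds are screened against recombinant PI4K2A using PI as substrate and ATP, the latter dispensed at 300 microM. Reactions run one hour at ambient temperature before ADP-Glo detection; full inhibition defined by wells lacking enzyme.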
Six1-Eya2 inh = qHTS Assay for Inhibitors of the Six1/Eya2 Interaction | Homeobox protein SIX1 (Homo sapiens) + Protein phosphatase EYA2 (Homo sapiens), … | AlphaScreen GST-Six1/His-Eya2 binding, biochemical; hits give low values | activity change, % (no concentration beside the values) | actives 0.56% (n = 360,000) | AID 651725, 2012; in the data active = activity change below about -65%; inconclusive = mostly about -30% to -63%
Target sequence (O00167 whole entry, looked up): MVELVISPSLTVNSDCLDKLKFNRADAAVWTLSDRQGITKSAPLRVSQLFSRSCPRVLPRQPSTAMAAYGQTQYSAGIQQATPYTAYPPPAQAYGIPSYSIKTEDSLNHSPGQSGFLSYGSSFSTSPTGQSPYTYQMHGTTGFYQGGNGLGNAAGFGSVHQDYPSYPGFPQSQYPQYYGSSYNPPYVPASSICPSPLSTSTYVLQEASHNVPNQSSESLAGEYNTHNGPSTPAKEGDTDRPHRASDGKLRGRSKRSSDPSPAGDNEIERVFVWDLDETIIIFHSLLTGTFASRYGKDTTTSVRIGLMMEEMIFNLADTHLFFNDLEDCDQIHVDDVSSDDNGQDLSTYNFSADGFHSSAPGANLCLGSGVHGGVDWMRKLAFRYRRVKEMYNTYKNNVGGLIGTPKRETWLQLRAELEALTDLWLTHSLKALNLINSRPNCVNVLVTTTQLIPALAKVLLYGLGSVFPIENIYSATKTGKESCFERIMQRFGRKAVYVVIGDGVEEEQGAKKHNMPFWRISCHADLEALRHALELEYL
Target sequence (Q15475 whole entry, looked up): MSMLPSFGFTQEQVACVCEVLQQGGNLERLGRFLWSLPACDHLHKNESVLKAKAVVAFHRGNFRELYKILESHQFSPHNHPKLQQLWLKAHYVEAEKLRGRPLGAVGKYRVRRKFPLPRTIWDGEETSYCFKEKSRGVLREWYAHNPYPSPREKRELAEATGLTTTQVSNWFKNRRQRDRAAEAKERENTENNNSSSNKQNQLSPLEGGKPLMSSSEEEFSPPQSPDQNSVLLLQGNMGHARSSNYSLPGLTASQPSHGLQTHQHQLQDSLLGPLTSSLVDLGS
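AlphaScreen luminescence read after one hour at 37 °C in darkness. Pin-transferred compounds met GST-Six1 and His-Eya2 protein (5X stock 250 nM/500 nM) plus glutathione donor and Ni-chelate acceptor beads (5X, 50 ug/mL).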
Starred values were filed as active, the others as inactive; i = inactive; ? = inconclusive; · = no result shown; ! = a repeat was not active; [ ] = remark or other dose. In the library only some 0.72% were active in any assay of this set; here they are far more common. Unless noted, calls come from the whole dose curve; as a rule, active = well fitted curve in the direction sought with a large enough effect; inconclusive = small, poorly fitted or top-dose-only effect, or another doubt; inactive = no such curve, though single readings can be large; an effect the other way counts as inactive or inconclusive. Unless noted, % is set by controls: 0 for no effect and ±100 for the full control effect.

SMILES	Eya2 inh	CtBP-E1A inh	RGS4 inh	USP2a block	PI4K2A block	Six1-Eya2 inh
CCOc1ccccc1NC(=O)CSc1ccc2nnc(-c3cccnc3)n2n1	0.0%	-85.2*	22.7%	0.0%	2.7	-78.9*
NC(c1csc(Nc2ccc(C(=O)NCCCO)cn2)n1)c1ccccc1Cl (stereo unspecified)	·	-76.9*	·	·	-5.7	?
COc1ccc(-c2nc3cc(C)c(Br)c(C)n3c2Cc2ccc(C)cc2)cc1OC	·	-8.4	·	·	-1.2	-15.2
COc1ccccc1C(=O)NCCC(=O)Nc1nc2ccccc2[nH]1	-24.5%	-8.8	-0.9%	0.3%	-0.1	-0.2
Oc1ccc(CNc2ccccc2Br)c2cccnc12	·	·	·	·	-4.8	·
CSC(N)=NCCC[C@H](N)C(=O)O	6.5%	·	-5.2%[56.9 µM]	·	0.5	·
C/C(=N\NC(=O)c1cc2ccccc2cc1O)c1ccc(C)o1	-0.3%	4.8	-23.7%	-6.4%	-1.6	0.0
C(/C=C\c1ccco1)=NN1CCN(Cc2cccc3ccccc23)CC1	·	·	·	·	-5.5	·
CCCC(=O)N1c2nc(C(C)C)nn2C2(CCCCC2)[C@@H]2CCCC[C@@H]21	·	·	-5.1%	·	0.1	·
Nc1nonc1C(=O)N/N=C/c1cc(Br)ccc1O	3.3%	-92.2*	-33.0%	4.5%	5.7	-93.1*
Cc1ccc(-c2ccccc2C#N)cc1	·	·	·	·	-1.7	·
CS(=O)(=O)Nc1ccc([N+](=O)[O-])cc1OC1CCCCC1	·	·	8.44µM*!	·	·	·
N#C/C(=C\c1ccc(-c2cc(Cl)ccc2Cl)o1)C(=O)Nc1cccc2ncccc12	4.9%	·	2.99µM*	·	-52.8*	·
COc1ccc(/C=N/NC(=O)CNC(=O)COc2ccccc2)cc1	-7.9%	2.5	12.9%	-0.1%	-0.7	3.0
Nc1[nH]c(N=NC(=O)c2ccc(F)cc2)c2ccccc12	0.8%	-23.5	-0.8%	0.7%	-1.3	-2.3
Cc1ccc(C(c2c(O)cc(C)n(Cc3ccco3)c2=O)N2CCC(C)CC2)cc1 (stereo unspecified)	·	·	7.5%	·	-1.6	·
COCCCNC(=S)NNC(=O)c1csc(C)n1	8.5%	·	-15.5%	-0.3%	1.3	-78.4*
CC(=O)Nc1ccc(SCC(Cc2ccccc2)N2CCN(CCc3ccccc3)CCC2=O)cc1 (stereo unspecified)	·	·	-41.2%	·	·	·
Nc1ccccc1C(=O)N=Nc1[nH]c(N)c2ccccc12	-9.0%	-87.1*	4.8%	-0.4%	0.7	-76.2*
CN(C)S(=O)(=O)c1cccc(NC(=S)N/N=C/c2cc(Br)ccc2O)c1	-11.6%	-93.8*	-7.8%	-2.4%	8.4	-88.4*
CCN(CC)C(=O)c1sc(NC(=O)C(C)Sc2nc(-c3ccccc3)cc(C(F)(F)F)n2)c(C(=O)OC)c1C (stereo unspecified)	·	·	?	·	3.3	·
CCOc1sc2nc(C)n(CC(=O)Nc3cccc(C)c3)c(=O)c2c1C	·	·	16.5%	·	-1.2	·
O=C(Nc1cccc(Cl)c1Cl)c1ccc2c(c1)N(Cc1cccc(Cl)c1)C(=O)c1ccccc1S2(=O)=O	·	·	3.8%	·	2.0	·
Oc1ccccc1C(Nc1nccs1)c1ccc2cccnc2c1O (stereo unspecified)	0.8%	-93.4*	2.8%	0.3%	1.6	-77.1*
Cc1ccc(S(=O)(=O)CCc2nnc(NC(=O)c3cnccn3)s2)cc1	-2.1%	5.0	-3.7%	1.5%	-3.2	-5.3
SMILES	Eya2 inh	CtBP-E1A inh	RGS4 inh	USP2a block	PI4K2A block	Six1-Eya2 inh
CCn1c(C)nc2cc(C(=O)N/N=C/c3cccc(O)c3O)ccc21	-2.5%	-93.8*	-46.0%	2.0%	4.3	-80.4*
COc1ccc2nc(/N=C/c3c(C)[nH]n(-c4ccc(C)cc4C)c3=O)sc2c1	-3.4%	-87.6*	24.9%	3.2%	0.8	-70.3*
Cn1cc(S(=O)(=O)N2CCCCCC2)cc1C(=O)Nc1ccccc1F	·	·	12.9%	·	3.8	·
CC1=C/C(=C(\c2cc(C)c(O)c(Br)c2)c2ccccc2S(=O)(=O)O)C=C(Br)C1=O	-19.8%	-75.4*	?	-22.8%	-69.4*	-91.6*
Oc1ccc(CNc2cccc(F)c2)c2cccnc12	·	·	·	·	0.9	·
S=C1SCN(Cc2ccccn2)CN1Cc1ccco1	-3.0%	?	?	3.5%	4.0	-80.5*
NC(=O)c1cc2nc(-c3ccco3)cc(C(F)(F)F)n2n1	-0.6%	-80.1*	-8.9%	2.4%	2.5	-72.1*
CCn1c(C)nc2cc(C(=O)N/N=C/c3ccccc3)ccc21	0.0%	-23.0	-8.2%	-1.0%	1.4	-14.3
O=c1c2sccc2n(Cc2cc(=O)n3cc(Cl)ccc3n2)c(=O)n1-c1ccccc1	·	·	-4.5%	·	3.8	·
Cn1c(=O)c(C(=O)NNC(=O)c2ccccc2Cl)c(O)c2ccccc21	-1.8%	?	-25.1%	-7.5%	-0.7	?
CCc1ccc(N2CC(C(=O)N/N=C/c3cc([N+](=O)[O-])ccc3O)CC2=O)cc1 (stereo unspecified)	17.2%	-88.4*	8.1%	0.6%	-3.0	-79.8*
NC(c1ccccc1)c1csc(Nc2ccc(C(=O)NCCCO)cn2)n1 (stereo unspecified)	·	-84.8*	·	·	-4.1	-82.6*
COc1cccc(C(=O)Nc2cccc(C(=O)NC3=NN(c4c(Cl)cc(Cl)cc4Cl)C(=O)C3)c2)c1	-6.5%	-80.5*	23.0%	-10.1%	5.1	-70.9*
COCC(=O)N(C[C@H]1[C@H](c2ccccc2)[C@@H](CO)N1C(=O)NC(C)C)C(C)C	·	·	·	·	2.8	·
CCOc1cccc(/C=N/NC(=O)c2ccc3c(c2)OCCO3)c1O	0.7%	-87.3*	?	0.4%	-4.5	?
O=C(O)c1ccccc1NS(=O)(=O)c1cccc(-n2sc3ccccc3c2=O)c1	-0.5%	-13.8	-140.5%	0.2%	-17.6	-6.1
Oc1ccccc1N=N/C(=N/Nc1ccccc1O)c1ccccc1	19.0%	-0.9	-1.9%	1.0%	0.8	-2.1
CN(C)c1ccc(N=Nc2ccccc2C(=O)OCC(=O)N2CCCC2)cc1	-19.3%	-30.0	-7.1%	1.6%	-4.2	?
COc1cccc(N=Nc2ccc3cccnc3c2O)c1	8.6%	·	-24.3%	0.1%	?	-91.1*
O=c1nc2c(O)cccn2c2c1c(=O)[nH]c1ccccc12	2.4%	4.0	-24.4%	20.0%	-3.6	-83.0*
Cc1nnc(-c2ccccc2)c(=O)n1/N=C/c1c(O)ccc2ccccc12	?	-1.4	-43.1%	?	-5.0	-93.8*
COc1cc(C=NNC(=O)CN2CCN(Cc3ccc(C)cc3)CC2)cc(OC)c1O	·	·	·	·	-2.8	·
